High-throughput results: PubChem BioAssay, National Center for Advancing Translational Sciences (NCATS)
In the library only some 1.3% were active in any assay of this set; here they are far more common.
KCNH2 3.1 inh: inhibitors of human KCNH2 3.1 potassium channel isoform; actives 0.95% (n = 340,000); activity change, % (tested at about 1.8 µM); AID 720553; U2OS KCNH2 3.1, thallium flux FluxOr; hits give low values;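 active = maximum activity change below -70%; inconclusive = maximum activity change from -70% to -50%; inactive = maximum activity change above -50%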;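 also: thallium influx rate constant from kinetic fluorescence after stimulation buffer; % is scaled to controls: 0 for no effect and ±100 for the full control effect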
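FluxOr-based Tl+ influx in U2OS cells transduced with KCNH2 3.1 virus; rate constants normalized to DMSO controls.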
Rango dissoc inh: inhibition of RanGTP-driven Rango-importin beta dissociation. Potency, µM (series often up to 46.1 µM), inactives show top-dose activity change, negative = inhibition. actives 0.071% (n = 340,000). Biochemical FRET Rango-importin beta, RanGTP-induced dissociation; also: potency is read from the fitted curve at half-maximal effect; % of control where 0% means no effect; nearly all actives have a fitted effect of over 45% in size
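Rango (0.1 uM)–importin beta (0.25 uM) complex; RanGTP-RCC1 trigger; 45 min RT; CFP/YFP FRET read.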
Rango complex inh: prevents formation of the Rango-importin beta complex; Q14974; Rango CFP/YFP FRET sensor + importin beta, 45 min; Potency, µM (titrated, usually from 92.2 µM), for inactives: at the highest dose inhibition of complex formation; actives 0.031% (n = 340,000); AID 540263;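 also: potency is read from the fitted curve at half-maximal effect; 0% = DMSO wells and 100% = buffer wells lacking importin beta; nearly all actives have a fitted effect of over 15% in size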
Target sequence (Q14974 whole entry, looked up): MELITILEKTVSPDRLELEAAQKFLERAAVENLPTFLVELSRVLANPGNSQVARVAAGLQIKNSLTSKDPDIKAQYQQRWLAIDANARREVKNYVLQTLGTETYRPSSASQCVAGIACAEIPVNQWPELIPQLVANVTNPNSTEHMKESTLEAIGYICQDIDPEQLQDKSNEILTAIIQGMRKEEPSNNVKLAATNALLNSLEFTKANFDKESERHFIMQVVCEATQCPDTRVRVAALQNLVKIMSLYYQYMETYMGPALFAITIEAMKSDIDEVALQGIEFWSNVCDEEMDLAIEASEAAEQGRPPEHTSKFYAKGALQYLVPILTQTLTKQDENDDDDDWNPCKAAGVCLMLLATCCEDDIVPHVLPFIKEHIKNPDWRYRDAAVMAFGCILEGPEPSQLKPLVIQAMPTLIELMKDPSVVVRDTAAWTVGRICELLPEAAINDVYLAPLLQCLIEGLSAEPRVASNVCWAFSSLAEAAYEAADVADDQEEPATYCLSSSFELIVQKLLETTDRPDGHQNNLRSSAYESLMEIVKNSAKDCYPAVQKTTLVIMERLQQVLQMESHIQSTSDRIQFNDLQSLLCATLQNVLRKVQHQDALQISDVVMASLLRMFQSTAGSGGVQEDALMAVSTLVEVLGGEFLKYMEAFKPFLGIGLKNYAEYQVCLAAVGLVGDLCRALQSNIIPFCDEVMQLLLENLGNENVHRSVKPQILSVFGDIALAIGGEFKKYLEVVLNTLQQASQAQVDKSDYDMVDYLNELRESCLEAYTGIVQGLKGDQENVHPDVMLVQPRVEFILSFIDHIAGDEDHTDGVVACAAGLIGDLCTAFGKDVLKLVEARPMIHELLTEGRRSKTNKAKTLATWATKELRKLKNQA
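FRET biosensor Rango (snurportin 1 IBB between N-terminal EYFP and C-terminal Cerulean), 50 nM in PBS/1 mM DTT/0.02% Tween-20/0.1% BSA, preincubated 5 min RT with compound; 0.125 microM importin beta added, 45 min RT, CFP/YFP FRET ratio read.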
hERG WT inh: KCNH2 (human, wildtype) channel inhibition | Q12809 | U2OS, BacMam KCNH2, thallium flux FluxOr; hits give low values | activity change, % at 1.84 µM | actives 0.37% (n = 340,000);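 active = maximum activity change below -70%; inconclusive = maximum activity change between -70% and -50%; inactive = maximum activity change above -50%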; also: % is scaled to controls: 0 for no effect and ±100 for the full control effect
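U2OS cells transduced with wild-type KCNH2 virus are loaded with FluxOr dye for 45 min, and thallium flux is measured in kinetic reads before and after stimulation buffer. Rate constants are normalized to DMSO controls.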
* = called active by the depositor; ? = inconclusive; . = no result given. Unless noted, calls follow the shape of the full dose curve.

SMILES | KCNH2 3.1 inh | Rango dissoc inh | Rango complex inh | hERG WT inh
Cc1ncc(CN2CCC(CO)(Cc3ccccc3)CC2)s1 | 9.3 | -13.5% | 3.5% | 2.9
COc1cc(/C=C2/C(=N)N3C(=NC2=O)SN=C3S(=O)(=O)C(C)C)ccc1OC(=O)c1ccco1 | 1.9 | 8.2µM* | ? | 0.0
CC(C)N(C)C(=O)c1ccc(OC2CCN(CCc3ccccc3)CC2)cc1 | -86.8* | -10.7% | 0.1% | 14.0
COc1ccc(-n2nc(C(=O)NCC(=O)NCCCN3CCC(C)CC3)c3ccccc3c2=O)cc1Cl | -17.5 | 3.5% | -0.5% | 11.0
COc1ccc(-n2nc(C(=O)NCC(=O)NCCCN3CCCCCC3)c3ccccc3c2=O)cc1Cl | -85.5* | -8.7% | -0.6% | 2.4
CC(C)Oc1ccc(C(=O)Nc2cccc(S(=O)(=O)N3CCCC3)c2)cc1 | -125.3* | -9.1% | -3.7% | 14.6
O=C(O)c1cn(Cc2ccccc2)c2ccc(Cl)cc2c1=O | . | 1.7% | 0.7% | .
COc1ccc(NC(=O)CN2C(=O)NC(c3ccccc3)(c3ccccc3)C2=O)cc1 | -36.3 | -7.0% | 4.0% | 6.6
COc1ccccc1-c1nnc(SCC(=O)NNC(=O)c2ccccc2F)n1C | 4.4 | -0.9% | 9.0% | -4.5
COc1ccccc1C(=O)NCCNc1nc2cc(C)cc(C)c2cc1C#N | 7.6 | 11.6µM* | ? | 11.8
CCOc1ccc(NC(=O)CN2CCN(CC(=O)Nc3cccc(F)c3)CC2)cc1 | -85.0* | 6.7% | -1.6% | -19.7
COc1cc(CN2CCCC(C)C2)ccc1OCc1ccccc1 (centres undefined) | -84.5* | 6.1% | -0.1% | 31.3
Cc1ccc(NC(=O)CCC(C(=O)O)N2C(=O)c3ccccc3C2=O)cc1 (centres undefined) | -140.7* | 4.7% | -3.9% | -187.2*
COc1ccc(CN2CCCN(S(=O)(=O)c3ccc(Br)cc3)CC2)cc1 | -101.6* | 10.8% | 2.6% | -126.0*
COc1ccc(C(CNC(=O)c2cccc(NS(=O)(=O)c3ccc(Br)cc3)c2)N(C)C)cc1 (centres undefined) | -80.0* | -15.8% | 6.1% | 6.7
COc1cccc(OC)c1OCCCCCCN1CCN(C)CC1 | -21.4 | 11.3% | ? | 5.2
COc1ccc(CC2(CO)CCN(Cc3cnn(-c4ccc(F)cc4)c3)CC2)cc1 | 11.0 | -0.5% | -4.3% | 13.1
N#CC1(Cc2ccc([N+](=O)[O-])cc2)c2ccccc2C=CN1C(=O)c1ccccc1 (centres undefined) | -88.3* | 10.0% | 1.2% | 2.8
CCOc1ncccc1C(=O)OCc1csc(CC(=O)Nc2ccccc2C)n1 | 23.9 | -1.9% | -3.3% | 5.6
Cc1cccc([C@@H]2[C@@H]3C(=O)N(Cc4ccccc4)C(=O)[C@@H]3[C@]3(C)C(=O)N(c4cccc(Cl)c4)C(=O)N23)c1 | -73.8* | 2.7% | -0.6% | -2.5
N#Cc1ccc(OCC(O)CN2CCN(CC(O)COc3ccc(C#N)cc3)CC2)cc1 (centres undefined) | -107.0* | 5.7% | 4.8% | -147.1*
CN1CCN(C(=O)c2ccccc2NC(=O)c2sc3ccccc3c2Cl)CC1 | 12.4 | 2.7% | 0.2% | -40.4
COc1ccc(NC(=O)CN2CCCCC2)cc1 | -27.5 | -6.1% | 6.1% | -3.4
COc1ccc(NC(=O)CN2CCN(CC(=O)Nc3ccccc3Cl)CC2)cc1 | -85.5* | 26.7% | 6.0% | -21.4
CCN1CCN(C(=O)CCc2nnc(CCc3ccc(OC)cc3)o2)[C@@H](C)C1=O | 11.7 | -5.2% | 3.1% | -23.1
SMILES | KCNH2 3.1 inh | Rango dissoc inh | Rango complex inh | hERG WT inh
Cc1ccccc1C(=O)OCc1nnc(-c2ccc(Cl)cc2)o1 | -76.7* | 4.8% | 7.6% | -1.6
CCN(CC)S(=O)(=O)c1ccc(C(=O)Nc2cc(S(=O)(=O)N3CCOCC3)ccc2N2CCN(C)CC2)cc1 | -4.3 | -0.9% | -4.2% | 4.4
COc1cc(NS(=O)(=O)c2ccc(NC(=S)NC(=O)c3sc4ccccc4c3Cl)cc2)nc(OC)n1 | -8.8 | -25.7% | -5.9% | -19.8
Cc1ccc(CN2CCN(Cc3cccc(-n4cccn4)c3)CC2CCO)cc1 (centres undefined) | -86.6* | -3.8% | -3.6% | -26.4
CC(OC(=O)c1nc(-c2ccccc2)n(-c2ccccc2)n1)C(=O)Nc1cc(Cl)cc(Cl)c1 (centres undefined) | -43.9 | 2.4% | -3.6% | -141.9*
CCSc1nnc(NC(=O)CCNS(=O)(=O)c2ccccc2F)s1 | -7.8 | -15.1% | 1.1% | -1.3
COc1ccc(N(CC(=O)N2CCN(Cc3ccc4c(c3)OCO4)CC2)S(=O)(=O)c2ccc(F)cc2)cc1 | -86.1* | 5.3% | 0.0% | -44.0
CC(COc1ccccc1)N1CCC(CO)(Cc2ccccc2)CC1 (centres undefined) | -71.5* | -0.7% | -2.4% | 12.8
CCCCN(C(=O)Cc1ccc(S(=O)(=O)N2CCOCC2)s1)c1c(N)n(CCCC)c(=O)[nH]c1=O | -3.6 | -3.7% | -0.1% | -74.9*
CCOc1ccc(N(CC(=O)NCCSc2ccccn2)S(=O)(=O)c2ccc(Cl)cc2)cc1 | -1.1 | 10.3% | 0.4% | 5.5
COc1ccc(-c2c(-c3ccc(OC)nc3)c3ccccc3n2C)cc1 | -2.3 | -18.4% | ? | 3.8
Nc1ccn([C@@H]2O[C@H](CNC(=O)[C@H]3CCC(=O)N3)[C@@H](O)[C@H]2O)c(=O)n1 | -9.6 | . | . | -2.3
CS(=O)(=O)c1ccc(Cl)c(NC(=O)CN2CCN(S(=O)(=O)/C=C/c3ccccc3)CC2)c1 | -84.4* | 16.0% | 0.6% | 25.8
CC(C)(C)C(=O)CN1C(=O)NC(c2ccccc2)(c2ccccc2)C1=O | -16.3 | 6.3% | -0.1% | -2.0
COc1ccc(Cl)cc1C(=O)n1cnc2ccccc21 | 6.7 | 9.5% | -2.9% | -2.3
Cn1c(N2CCN(C(=O)Nc3ccc(F)cc3)CC2)nc2ccccc21 | -11.6 | 23.3% | -0.6% | 27.7
Cc1c(CN2CCC(CO)(Cc3ccccc3)CC2)c2ccccc2n1C | 5.4 | -16.5% | 0.3% | 37.7
CN(C(=O)COC(=O)c1ccccc1NCc1ccco1)c1c(N)n(Cc2ccccc2)c(=O)[nH]c1=O | -0.5 | -3.0% | -2.0% | -3.1
Cc1cccc(CN2C(=O)NC(c3ccccc3)(c3ccccc3)C2=O)c1 | -89.2* | 6.4% | 0.7% | 4.1
CCC(=O)N1c2ccc(S(=O)(=O)N3CCN(c4ccc([N+](=O)[O-])cc4)CC3)cc2CC1C (centres undefined) | -99.1* | 5.3% | 2.5% | -11.8
COc1ccc(C(=O)CC(=O)c2ccc(C(C)(C)C)cc2)cc1 | -7.7 | -10.6% | -3.9% | 4.6
C(=NN1CCCCCC1)c1ccc2c(c1)OCO2 | 3.0 | -9.2% | 0.5% | 4.3
COc1cccc(NC(=O)CN2CCN(CC(=O)Nc3ccc(F)cc3)CC2)c1 | -84.5* | 9.6% | -6.2% | -38.2
CC(C)/C=C1\CC/C(=C\c2ccc(N(C)C)cc2)C1=O | -79.4* | ? | ? | -34.4
c1ccc(Oc2ccc(-c3ccnc4nc(N5CCOCC5)nn34)cc2)cc1 | -117.8* | 0.2% | ? | -9.7
C=CC[C@H](CC(=O)NCCO)C(=O)NCCOC(=O)[C@@H](CC=C)CC(=O)OC(C)(C)C | -5.8 | 9.7% | 2.5% | -15.1
